About 83,000 compounds went through this panel and 20% of them were active in at least one assay; those are over-represented in the sample as a whole.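 48-hour exposure, single concentration, 96-well plates; percent growth endpoint where 0 means no net growth. Active: below 10.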 A number with no mark means an inactive call. Activity calls are given as the source filed them.

From PubChem BioAssay (NCI) come the findings set out here.

Some test systems named below: NCI-H23 lung; NCI-H226 lung; NCI-H322M lung; HOP-62 NSCLC; NCI-H460 lung; HOP-92 NSCLC; NCI-H522 lung; A549/ATCC NSCLC; 786-0 renal; COLO 205 colon; DU-145 prostate; K-562 leukemia; MALME-3M melanoma; MDA-MB-231 breast; RXF 393 renal; SF-268 CNS; SF-295 CNS; SF-539 CNS; UACC-257 melanoma; M14 melanoma.
What all share (test): NCI-60 one-dose screen, 48 h (100 = growth as untreated, 0 = no growth, -100 = all killed)
What all share (details): 10 µM unless noted

As to `CCSCC1CC(O)(c2ccccc2)CC(c2ccc(F)cc2)O1` (stereo not given), the growth with NCI-H23 lung is 26.6%; in the test on NCI-H226 lung, 24.6%; in the test on NCI-H322M lung, 45.4%; in the test on HOP-62 NSCLC it was 26.2%; with NCI-H460 lung, -30.9% (active); in the test on HOP-92 NSCLC, -9.6% (active). In addition, the growth with NCI-H522 lung was 53.9%; in the test on A549/ATCC NSCLC, 20.7%; with 786-0 renal, -23.7% (active); in the test with COLO 205 colon, -94.8% (active); with DU-145 prostate, 9.94% (active); in the test with K-562 leukemia, 11.9%. The growth was -17.8% (active) in the test on MALME-3M melanoma; 20.6% with MDA-MB-231 breast; -5.44% (active) in the test on RXF 393 renal; 20% in the test with SF-268 CNS; -14.8% (active) with SF-295 CNS; 36.5% in the test on SF-539 CNS. The growth was 35.7% with UACC-257 melanoma and 5.84% (active) in the test on M14 melanoma.
As for `CCCOc1ccc(/C=N/Nc2cc(C)nc3ccc(Br)cc23)cc1`, the growth is 86.9% in the test on NCI-H23 lung; 93.3% in the test with NCI-H226 lung; 94.5% in the test on NCI-H322M lung; 92.7% with HOP-62 NSCLC; 70.5% in the test with NCI-H460 lung; 67.9% with HOP-92 NSCLC. The growth is 101% with NCI-H522 lung; 94.6% in the test with A549/ATCC NSCLC; 100% with 786-0 renal; 44.8% in the test with COLO 205 colon; 86.8% with DU-145 prostate; 11.5% with K-562 leukemia. Also, the growth was 112% in the test with MALME-3M melanoma; 92.9% in the test with MDA-MB-231 breast; 83.4% in the test with RXF 393 renal; 102% with SF-268 CNS; 81% with SF-295 CNS; 83.9% with SF-539 CNS. The growth in the test on UACC-257 melanoma was 98.7%; in the test on M14 melanoma, 80.3%.
`C=CC(=O)N[C@@H](/C=C/C(=O)OCC)Cc1ccc(-c2cc(Cl)cc(Cl)c2)cc1`: the growth with NCI-H23 lung was 15.6%; in the test on NCI-H226 lung, 10.8%; in the test on NCI-H322M lung, 58.9%; in the test with HOP-62 NSCLC it was 36%; in the test with NCI-H460 lung, 9.25% (active); with HOP-92 NSCLC, 14.8%. For the same compound, the growth in the test with NCI-H522 lung is 3.13% (active); in the test with A549/ATCC NSCLC, 11.6%; in the test with 786-0 renal it was 11.8%; in the test on COLO 205 colon it was 6.63% (active); in the test on DU-145 prostate, 16.9%; in the test on K-562 leukemia, 8.57% (active). The growth in the test on MALME-3M melanoma was 4.14% (active); in the test on MDA-MB-231 breast, 9.36% (active); in the test on RXF 393 renal it was -10.1% (active); in the test with SF-268 CNS it was 32.1%; in the test with SF-295 CNS, 21.8%; in the test on SF-539 CNS it was 56.8%. For the same compound, the results for the growth in the test on UACC-257 melanoma and in the test on M14 melanoma were -2.68% (active) and 24.7%, respectively.
As to `Nc1nc(Nc2ccccc2SSc2ccccc2Nc2nc(N)nc(-c3cccs3)n2)nc(-c2ccsc2)n1`, the growth in the test on NCI-H23 lung is 59.5%; in the test with NCI-H226 lung, 85.2%; with NCI-H322M lung, 90.6%; in the test with HOP-62 NSCLC, -41.2% (active); in the test with NCI-H460 lung it was 55.9%; with HOP-92 NSCLC, 104%. For the same compound, the growth is 85.3% with NCI-H522 lung; 18.4% with A549/ATCC NSCLC; 93.6% with 786-0 renal; 97.8% in the test with COLO 205 colon; 95.1% in the test with DU-145 prostate; 80.9% in the test with K-562 leukemia. Also, the growth is 106% with MALME-3M melanoma; 75.8% in the test with MDA-MB-231 breast; 109% in the test on RXF 393 renal; 79.6% in the test on SF-268 CNS; -53.4% (active) in the test with SF-295 CNS; 105% with SF-539 CNS. In addition, the growth in the test on UACC-257 melanoma is 101%; with M14 melanoma, 96.5%.
Consider `Cc1nn(-c2ccccc2)c(Oc2c(Cl)cccc2Cl)c1/C=N/N=c1\sc2ccccc2n1C`, for which the growth in the test on NCI-H23 lung was 72.5%; in the test with NCI-H226 lung, 53.3%; with NCI-H322M lung it was 82.2%; in the test with HOP-62 NSCLC, 83.6%; in the test on NCI-H460 lung, 17.4%; in the test on HOP-92 NSCLC, 60.3%. The growth with NCI-H522 lung was 65.5%; with A549/ATCC NSCLC, 47.5%; with 786-0 renal, 50.8%; with COLO 205 colon, 40.8%; in the test on DU-145 prostate, 67.7%; with K-562 leukemia, 28.3%. Further, the growth in the test on MALME-3M melanoma is 81.6%; with MDA-MB-231 breast, 51.3%; with RXF 393 renal, 54.7%; with SF-268 CNS, 52.2%; in the test with SF-295 CNS, 54.3%; in the test with SF-539 CNS it was 49.9%. Besides, the values for the growth in the test with UACC-257 melanoma and with M14 melanoma were 71.3% and 60.8%, respectively.
In the case of `C/C(=N\Nc1cc(C)nc2ccc(Br)cc12)c1ccc([N+](=O)[O-])cc1`, the growth with NCI-H23 lung is 88.4%; in the test with NCI-H226 lung it was 90%; in the test with NCI-H322M lung, 82.7%; with HOP-62 NSCLC, 76.9%; with NCI-H460 lung, 69.8%; with HOP-92 NSCLC, 77%. The growth in the test with NCI-H522 lung was 76.6%; in the test on A549/ATCC NSCLC, 78.6%; with 786-0 renal, 10%; in the test with COLO 205 colon, 31.8%; in the test on DU-145 prostate, 64.8%; in the test with K-562 leukemia it was 11.3%. For the same compound, the growth in the test with MALME-3M melanoma is 123%; in the test with MDA-MB-231 breast, 59.4%; in the test with RXF 393 renal it was 68.6%; in the test with SF-268 CNS it was 97.8%; in the test with SF-295 CNS, 49.4%; in the test on SF-539 CNS, -43.6% (active). The growth in the test on UACC-257 melanoma is 107%; in the test with M14 melanoma it was 84.6%.
For `N=C(N)c1ccc(OCCCCCCCCCCOc2ccc(C(=N)N)cc2)cc1`, the growth with NCI-H23 lung is -69.5% (active); in the test on NCI-H226 lung, -71.7% (active); with NCI-H322M lung, -99% (active); in the test with HOP-62 NSCLC, -76.6% (active); in the test with NCI-H460 lung it was -88.6% (active); in the test on HOP-92 NSCLC it was -86.1% (active). Further, the growth is -75.8% (active) in the test with NCI-H522 lung; -85.4% (active) in the test on A549/ATCC NSCLC; -89.8% (active) with 786-0 renal; -61.6% (active) with COLO 205 colon; -96.6% (active) in the test with DU-145 prostate; -67.5% (active) in the test on K-562 leukemia. In addition, the growth is -81.8% (active) in the test with MALME-3M melanoma; -91.7% (active) in the test with MDA-MB-231 breast; -82.8% (active) in the test on RXF 393 renal; -81.3% (active) in the test on SF-268 CNS; -82.4% (active) in the test with SF-295 CNS; -87% (active) with SF-539 CNS. Further, the growth was -69.7% (active) with UACC-257 melanoma and -85.6% (active) in the test on M14 melanoma.
Take `C=C1C(=O)O[C@H]2[C@H]1CC/C(C(=O)NCCCCCNC(=O)/C1=C/CC[C@@]3(C)O[C@H]3[C@H]3OC(=O)C(=C)[C@@H]3CC1)=C\CC[C@@]1(C)O[C@@H]21`: the growth in the test on NCI-H23 lung is 97.6%; with NCI-H226 lung, 103%; in the test with NCI-H322M lung, 93.9%; in the test with HOP-62 NSCLC, 98.8%; in the test with NCI-H460 lung it was 109%; with HOP-92 NSCLC, 105%. Besides, the growth with NCI-H522 lung is 89.3%; with A549/ATCC NSCLC, 95.3%; in the test with 786-0 renal, 101%; in the test on COLO 205 colon, 102%; in the test on DU-145 prostate it was 104%; in the test on K-562 leukemia, 114%. The growth with MALME-3M melanoma is 96.2%; with MDA-MB-231 breast, 106%; in the test with RXF 393 renal, 110%; in the test with SF-268 CNS, 96.1%; in the test on SF-295 CNS, 105%; in the test with SF-539 CNS it was 105%. Also, the growth in the test on UACC-257 melanoma is 97.7%; in the test with M14 melanoma, 92.3%.
